The source of these data is the supplement of paper PMC10105736.

What all share (assay): MAPPIT interaction score (arbitrary units); higher = stronger binary interaction signal, active = hit call of the paper
The target in assay [1] is Hmg-2. The note with it: MAPPIT configuration: N-C; pair source set: screen_3.
Assay [2] addresses GstE4. The note with it: MAPPIT configuration: N-C; pair source set: RRS.
Assay [3] addresses PGRP-LE. The note with it: pair source set: Lit-BM-16.
Assay [4] has as its target Wee1. The note with it: MAPPIT configuration: N-N; pair source set: Curagen_high_conf.
For assay [5], the target named is Hn. The note with it: MAPPIT configuration: N-N; pair source set: Curagen_high_conf.
Assay [6] concerns the target jbug. The note with it: MAPPIT configuration: N-C; pair source set: screen_3.
In assay [7] the target is HP5. The note with it: MAPPIT configuration: N-N; pair source set: Curagen_low_conf.
Assay [8] concerns the target HP6. The note with it: MAPPIT configuration: N-N; pair source set: screen_1.
Assay [9] deals with GstD8. The note with it: MAPPIT configuration: N-N; pair source set: screen_1.

A number with no mark means an inactive call.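 The calls were made as follows: active = MAPPIT score above the 99th percentile of random reference set scores in the same batch; inactive = at or below it.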
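Also: HEK293T cells with Epo stimulation, STAT-responsive firefly luciferase reporter, fold induction versus unstimulated cells divided by the larger fold induction of two negative controls lacking either bait or prey.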

B1: Sas10 (protein)
chain: MDSDGDDYVMSGSDQEYDDEEREILEDLRKQRKKPHDPVQEVLGFSDDDDDDDDDDEEEQQDVAELMRDSDIEGAEDDDRDLPNTMDWGSKRSTYYNTDFVDQDYSSYNAQEEEQARAEEEEAKKIQLRLAKRMSEADFQLDNVEAAPAGSSDDNELSHITKVTSDLAGLSERERRQLMHSESPEFIILTQDFQQHLDEVKNLLKPVLNYVRKHDVPMVPALQYAGLCHTVLTTYCSNVAFYLLLKARRIDVKAHPVIRRLVQLKDLIEELKPRYEEYIRPQLEALLERIEDGDAFTVLDVAQRKAKLQILNKYNDGQQASVSSDDDDNDDDDDAESKEKDLQEEAGEEEEEEDARRGITYQMAKNKGLTPHRKKELRNPRVKHRGKYRKALIRRKGAVRTVRKELQRYGGELSGIKAGVTKSVKFRT
B1: in assay [1], the MAPPIT interaction score is 0.087.

B2: PGRP-LE (protein)
chain: MSESGIKKLSQERTREWLASQEDEELESIAESSVVDSLDYDYTEEEEDADQNTSEEISTMTLGTQIATKKHSIISDTIRDLMNSINSIQTLGNVNISNSTNVHIGNVTNINGNIQIIADGLTQNRRDRRHVSPPRDNAPKTPTHFEDDYQDESEERVRSDVFIRRQKFKIPKELSAIIPRSSWLAQKPMDEPLPLQLPVKYVVILHTATESSEKRAINVRLIRDMQCFHIESRGWNDIAYNFLVGCDGNIYEGRGWKTVGAHTLGYNRISLGISFIGCFMKELPTADALNMCRNLLARGVEDGHISTDYRLICHCQCNSTESPGRRLYEEIQTWPHFYNIEEEEQ
Turning to B2, the MAPPIT interaction score in assay [2] is 0.646; in [3] (MAPPIT configuration: N-C) it was 3.96 (active); in assay [3] (MAPPIT configuration: N-N), 4.49 (active); in [4], 2.63 (active).

B3: Nelf-E (protein)
chain: MVYIHFPNNLTEEEQMLQAKYQKLKKKKKALQAHKAPKPEPESSLTLKRPTDARDAREVARKLIKSGAIPAIQKQTKQDQTSFKRPKGQERAKRSTSETTVASYQPFSSTQNDVAQETIISEIIKEEPRRQNLYQHFATERDREERGMPEKVPMDTAQPEKPRAGNTIFVSGNKVTEDFLKKTFNDYGTIVNVSMEIEKSRGFVSFAKPESADRAIAEIHGKNVNGINLQVQLARRQPQIEPINDASSSAVWSSIAASKSQKGSHKDHREMVQYDEDFLL
With B3, the MAPPIT interaction score is 0.208 in [5] and 0.0879 in assay [6].

B4: ZIPIC (protein)
chain: MNCCICQFSVRVPKDIHTDTVGHPPVLISELVLQCTRGTNYVLTEESSTICKKCCEKLARYHKSIQIARKLRGEILELIHSPYMSKDHKQTSYKEDDLDRETTISKFDGNIEEAQQQDEEEQELESVGTTVTLVGPAGIVEEVAEEEHTFIIKQSEEEDEFHSVDLELDIDNEIIINEEEAHEVEEVAHEIEEVAHEIEEEDLLPHDKQEAQEEDFFKEDTMSDFDEHLDGAIEYIISDGEDQEQDNESSGEYTVNIQCPSCPEKFSSRRAYNVHTKREHFPGYVCDQCGKTLQSYSGFIGHLQNHEPVKQFACPVCPERFSRKFRLKHHMAWHSGETPYQCDVCSKRFVHKVALYKHKMIHDSETKRLECQVCGFKTRTKAHLERHMRSHTGDKPFACPVCNKRFSQMYNMKAHLREHESPGTNRHRRFHCSKCTHTFINEQNYDAHVQRDDCTPV
As for B4, the MAPPIT interaction score in [7] was 0.196.

B5: dmt (protein)
chain: MVRTRPVPCVPSPDVNTATRRNPGRPKKQSIGADLSTTISKPGRPKKLSIGADLTTIRKPGRPKKLGADLTTIIRKPGRPTKLSNKQSLTALNEPECRIRKCVVKIRRIKVKNGVVSEISRNDAPDVDASTFEPARNSTMYIPSKVQKSTQPQNIKENVAGPETSPCQQRIRSKSPSGPAAEISPKKPPRFFHRDQPLTRTRSSVTRNVFDFLSQSQIEDDSDREDPAADIIQRLVKDGKACVMVRSRKIGKPRAKRTAKKVRPVGNRRKVSTKDNEPEPVKVVPKSIEPRLQKPSRSLSTIFEPEEDYSNDSEHGYVQPIEVPVQVHVEPSTSKQAHEGAYSNLARSVMLNQTQAQNPLPSTDRRRELINMARQLVSTPLNRRAPPVTDVSATTTALSPIAHQSPNAVRTAGGKSPWRVSDDSPLPNTFMFGFNNSQMPSYSSDHVQRRHVYVPDSPVEHAENIPHEESICPPLHEQNHDSNANDSNEENRPPPTISKSMSINDQESEENAENFVHLPNPRRTLQKRTPFKDINILEVVTLPSWKKNVTATVSKEITPTRVAPRPMATSSPAQRSQTRSNLFGFDDDFACEDIPRKSTTPSKGIAPTSMSLNREVTPALANRNQTEVNTFGCNEILPCENIPKEKETNTEERTSSSQNLFGFDEFITESQDSPANFTGLSQNVNLHDKLHRLAELRPRDGELPQVSYTSIRSDCLGESHSKQTDIRYMLCSTMIAPPRPAKRKPAAPTARESMGLFRVDQDEPEQSFADKQPRRTYVKERPQRKRKKRVQILYIESESEDEDEQDSHDKSLDSPEKKRHHVKRPRRDIEHEAKLEQFVTSFNKQCEEVEKFPVIIE
As for B5, the MAPPIT interaction score in assay [8] is 4.14 (active).

B6: GstD1 (protein)
chain: MVDFYYLPGSSPCRSVIMTAKAVGVELNKKLLNLQAGEHLKPEFLKINPQHTIPTLVDNGFALWESRAIQVYLVEKYGKTDSLYPKCPKKRAVINQRLYFDMGTLYQSFANYYYPQVFAKAPADPEAFKKIEAAFEFLNTFLEGQDYAAGDSLTVADIALVATVSTFEVAKFEISKYANVNRWYENAKKVTPGWEENWAGCLEFKKYFE
On to B6, for which the MAPPIT interaction score in assay [9] is 5.85 (active).
